Results on 14 compounds are retold here after PubChem BioAssay (NCI).

Experiment in all cases: NCI-60 one-dose screen, 48 h (100 = growth as untreated, 0 = no growth, -100 = all killed)
Common to all, as to settings: 10 µM

The test system of assay [1] is SK-MEL-2 melanoma.
Assay [2] relates to EKVX NSCLC.
Assay [3] has as its system SN12C renal.
The subject of assay [4] is UO-31 renal.
Assay [5] relates to TK-10 renal.
The subject of assay [6] is ACHN renal.
Assay [7] concerns CAKI-1 renal.
The subject of assay [8] is MOLT-4 leukemia.
Assay [9] concerns SR leukemia.
For assay [10], the system named is OVCAR-8 ovarian.
Assay [11] deals with OVCAR-5 ovarian.
The subject of assay [12] is OVCAR-4 ovarian.
The subject of assay [13] is SK-OV-3 ovarian.
The subject of assay [14] is IGROV1 ovarian.
The test system of assay [15] is OVCAR-3 ovarian.
In assay [16] the test system is HS 578T breast.
Assay [17] concerns CCRF-CEM leukemia.
The subject of assay [18] is NCI/ADR-RES ovarian.
In assay [19] the test system is RPMI-8226 leukemia.

The panel holds about 83,000 compounds, 20% with a hit somewhere; the sample as a whole holds those more often.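 How to read the values: 0–100, growth inhibition (40 = 60% inhibited); 0, no net growth; -100 to 0, cell death (-40 = 40% of starting cells died; -100 = all dead).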 Values without a mark were called inactive. The source made the active and inactive calls. Rule for the calls: active = growth percent below 10; inactive = the rest.

Regarding `COCCn1cc(-c2nc(-c3cccnc3)cs2)c2cc(F)ccc21`, the growth in assay [1] was 106%; in [2], 90.8%; in assay [3] it was 95.7%; in [4], 107%; in assay [5] it was 80.4%; in assay [6] it was 101%. Further, the growth was 103% in assay [7]; 79.3% in assay [8]; 63.5% in assay [9]; 102% in assay [10]; 92.7% in assay [11]; 95.6% in assay [12]. The growth in assay [13] is 7.36% (active); in assay [14] it was 110%; in assay [15], 94.1%; in assay [16] it was 98.6%.
Consider `CCc1ccc(C2=NN(c3ccc(S(C)(=O)=O)cc3)C(=O)CC2)cc1`, for which the growth was 36.9% in assay [1]; 60.4% in assay [2]; 31.4% in [3]; 33.3% in [4]; 71.1% in [5]; 46% in [6]. In addition, the growth is 16.7% in [7]; 15.6% in assay [17]; 15.3% in [8]; 4.42% (active) in assay [9]; 39.1% in [10]; 48.7% in assay [11]. For the same compound, the growth in assay [12] was 76.2%; in assay [13] it was 28.7%; in assay [14] it was 37.4%; in [15], -13.6% (active); in assay [16], -0.675% (active); in assay [18], 6.7% (active).
For `CC1=CC2C(C(O)CC3(C)C2CC(C)C32OCOC23COCO3)C2(C)C/C(=C/O)C(=O)C=C12` (stereo unspecified), the growth in [1] was 76.1%; in assay [2], 48.8%; in assay [3], 26.2%; in [4] it was 10.5%; in assay [5] it was 42.7%; in assay [6], 8.9% (active). In addition, the growth is 67.6% in [7]; -3.03% (active) in assay [17]; -32.8% (active) in assay [8]; -38.8% (active) in [9]; 43.8% in assay [10]; 63.2% in [11]. The growth in assay [12] was 35.8%; in assay [13] it was 48.5%; in assay [14], 70.9%; in assay [15], 10.8%; in assay [16] it was 83.4%.
With `Cc1cc(NC(=O)c2ccc(C)c(Nc3nccc(-c4cccnc4)n3)c2)cc(-n2cnc(C)c2)c1`, the growth in assay [1] was 83.5%; in assay [2], -56.9% (active); in [3], 27.5%; in assay [4], -55% (active); in assay [5] it was -20.5% (active); in assay [6], -13.7% (active). The growth in [7] was -80.2% (active); in assay [17], 38.1%; in assay [8], 14.3%; in assay [9], -22.3% (active); in assay [10] it was 61.3%; in assay [11], 46%. For the same compound, the growth in assay [12] was -28.7% (active); in assay [13], 27.6%; in assay [14], 32.3%; in assay [15], -7.87% (active); in assay [16], 5.73% (active); in assay [18], 59.1%.
As to `CCn1cc(CNc2ccc(C(=O)Nc3ccc4ccccc4c3)cc2)c(C)n1`, the growth was 61% in assay [1]; 36.5% in assay [2]; 85.7% in [3]; 47.1% in [4]; 1.78% (active) in assay [5]; 69.5% in assay [6]. Also, the growth is 53.6% in [7]; 15.5% in [8]; 46.2% in [9]; 45% in assay [10]; 94.4% in assay [11]; 20.8% in [12]. In addition, the growth in [13] is 11.8%; in assay [14], 68%; in assay [15] it was 55.9%; in assay [16], 105%; in [18], 23.3%.
With `Cc1ccc(-n2c(C)nn3c(=O)c4c5c(sc4nc23)CN(C)CC5)cc1`, the growth in [1] is 95%; in [2], 95%; in [3] it was 97.6%; in assay [4] it was 83.2%; in [5], 82.4%; in assay [6] it was 101%. Further, the growth in assay [7] was 88.5%; in assay [8], 97.9%; in assay [9] it was 104%; in assay [10] it was 103%; in [11] it was 98.8%; in assay [12] it was 102%. The growth is 95.1% in assay [13]; 101% in assay [14]; 96.7% in [15]; 107% in assay [16]; 101% in assay [18].
On to `O=S(=O)(NCCCNc1nccc(-c2cn(-c3ccccc3)nc2-c2ccc(Cl)c(O)c2)n1)c1ccccc1`, for which the growth in assay [1] was 65.5%; in assay [2], 55.2%; in assay [3] it was 67.2%; in assay [4], 45.9%; in [5] it was 76.9%; in assay [6], 66.1%. In addition, the growth in [7] is 90.4%; in [8], 43.1%; in assay [9], 42%; in [10] it was 59.5%; in assay [11], 118%; in assay [12] it was 71.1%. In addition, the growth in assay [13] is 83.8%; in assay [14], 73.5%; in assay [15], 66.8%; in assay [16], 67.3%; in assay [18], 33.3%.
As to `CCOC(=O)CSc1nc(-c2cc(OC)ccc2OC)cc(-c2ccc(OC)cc2)c1C#N`, the growth is 84.3% in [1]; 74.1% in assay [2]; 79.5% in [3]; 63% in [4]; 75.7% in assay [5]; 76.7% in assay [6]. Further, the growth was 83.4% in [7]; 76.6% in assay [8]; 69.7% in assay [9]; 82.4% in assay [10]; 97.3% in assay [11]; 101% in assay [12]. Besides, the growth in assay [13] was 85%; in assay [14], 55.4%; in [15] it was 95.4%; in assay [16], 90.2%; in assay [18] it was 81.6%.
As to `CC(=O)C1N=NCC1c1ccccc1` (stereo unspecified), the growth in assay [1] is 97.3%; in [2], 101%; in [3], 88.7%; in [4], 92.3%; in [5] it was 96.1%; in assay [6] it was 95.8%. Besides, the growth in assay [7] is 95.4%; in [8], 96.7%; in [9] it was 111%; in assay [19], 110%; in assay [10], 111%; in [11], 98.9%. Also, the growth was 106% in assay [12]; 103% in [13]; 110% in [15]; 90% in [16]; 104% in assay [18].
`COc1ccc(-c2nn(-c3cccc(Cl)c3)cc2-c2c(C#N)c(=O)n3[nH]c(-c4ccccc4)nc3c2C#N)cc1`: the growth in assay [1] is 88.6%; in [2] it was 35.9%; in [3] it was 104%; in assay [4], 82.5%; in assay [5], 123%; in assay [6], 101%. Moreover, the growth in [7] is 62.9%; in assay [17], 74.4%; in assay [8], 61.6%; in assay [9], 71.2%; in assay [10], 110%; in assay [11], 106%. The growth was 97.3% in assay [12]; 102% in [13]; 108% in assay [14]; 109% in [15]; 101% in [16]; 93% in assay [18].
Regarding `COc1ccc(C(=O)CSc2nc(-c3cc(OC)ccc3OC)cc(-c3ccc(OC)cc3)c2C#N)cc1`, the growth in assay [1] is 103%; in assay [2] it was 89.1%; in [3], 97.6%; in assay [4] it was 86.4%; in assay [5], 103%; in [6], 97.4%. The growth is 96.3% in assay [7]; 96.9% in [8]; 90.1% in [9]; 105% in assay [10]; 85.8% in assay [11]; 98.1% in assay [12]. Further, the growth in [13] is 87.1%; in assay [14], 102%; in [15], 97%; in [16] it was 103%.
For `O=C1CCn2c1c(O)c1ccccc1c2=O`, the growth is 126% in [1]; 94% in assay [2]; 108% in assay [3]; 96.5% in assay [4]; 107% in assay [5]; 111% in [6]. In addition, the growth in [7] was 86.3%; in assay [8] it was 106%; in assay [9], 95.1%; in assay [10], 103%; in assay [11] it was 114%; in assay [12], 104%. Moreover, the growth was 103% in assay [13]; 116% in [14]; 118% in [15]; 93.6% in assay [16]; 103% in [18].
Turning to `O=c1cn[nH]c2ccc(Br)cc12`, the growth in [1] is 103%; in assay [2], 108%; in [3], 105%; in [4] it was 78.9%; in assay [5] it was 95.4%; in [6] it was 103%. The growth was 113% in assay [7]; 96.1% in assay [17]; 86.5% in [8]; 89.4% in [9]; 98.8% in [10]; 108% in assay [11]. Moreover, the growth was 109% in assay [12]; 98.6% in assay [13]; 102% in assay [14]; 105% in [15]; 99.4% in assay [16]; 105% in [18].
`COc1ccc(-c2nn(-c3cccc(Cl)c3)cc2-c2cc(-c3ccccc3)nc(N)n2)cc1`: the growth in assay [1] is 83.6%; in assay [2], 58.2%; in [3] it was 35.8%; in assay [4], 60.8%; in assay [5] it was 86%; in assay [6], 71.1%. Moreover, the growth was 29.2% in [7]; 41.1% in assay [17]; 6.55% (active) in assay [8]; 11.3% in assay [9]; 67.9% in assay [10]; 59% in assay [11]. Moreover, the growth was 56.1% in assay [12]; 98.5% in [13]; 83.7% in assay [14]; 72.2% in assay [15]; 62% in assay [16]; 53.3% in assay [18].
